How the values were obtained:
Conditions in all cases: concentration: 1 μM, replicates: in singlicate; n = 1
[1] = system: NEK4
[2] = system: NEK5
[3] = system: NEK6
[4] = system: NEK7
[5] = system: NEK9
[6] = system: T1, NIK
T1 construct: gene MAP3K14

[7] = system: T2, NIM1
T2 construct: gene MGC42105

[8] = system: NLK
[9] = system: T3, OSR1
T3 construct: gene OXSR1

[10] = system: PAK1
[11] = system: PAK2
[12] = system: PAK3
[13] = system: PAK4
[14] = system: PAK6
[15] = system: PAK7
[16] = system: T4, PCTK1
T4 construct: gene CDK16

[17] = system: T5, PCTK2
T5 construct: gene CDK17

[18] = system: T6, PCTK3
T6 construct: gene CDK18

[19] = system: PDGFRA
[20] = system: PDGFRB
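Also: KINOMEscan kinase panel screen.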

Row | SMILES | %Inh [1] [%] | %Inh [2] [%] | %Inh [3] [%] | %Inh [4] [%] | %Inh [5] [%] | %Inh [6] [%] | %Inh [7] [%] | %Inh [8] [%] | %Inh [9] [%] | %Inh [10] [%] | %Inh [11] [%] | %Inh [12] [%] | %Inh [13] [%] | %Inh [14] [%] | %Inh [15] [%] | %Inh [16] [%] | %Inh [17] [%] | %Inh [18] [%] | %Inh [19] [%] | %Inh [20] [%]
1 | FC(F)(F)c1ccc(-c2ncn(CCCN3CCOCC3)c2-c2ccncc2)cc1 [SB-217780] | 0 | 9 | 0 | 10 | 33 | 0 | 26 | 35 | 5 | 20 | 34 | 12 | 21 | 17 | 0 | 10 | 0 | 20 | 34 | 32
2 | CCCNC(=O)Nc1ccc(Oc2ncnc3ccn(C)c23)cc1 | 0 | 0 | 13 | 0 | 11 | 0 | 0 | 0 | 17 | 17 | 30 | 0 | 0 | 12 | 5 | 15 | 8 | 0 | 54 | 46
3 | COc1ccc(-c2cc3c(C)nc(N)nc3n([C@H]3CC[C@H](OCCO)CC3)c2=O)cn1 | 0 | 0 | 22 | 0 | 0 | 0 | 21 | 0 | 0 | 0 | 1 | 0 | 0 | 0 | 0 | 0 | 3 | 0 | 0 | 1
4 | COc1ccc(-n2cnc3c(N)ncnc32)cc1 [SKF-97236] | 0 | 0 | 5 | 0 | 17 | 0 | 12 | 0 | 14 | 0 | 0 | 28 | 0 | 16 | 0 | 0 | 0 | 0 | 63 | 95.1
5 | Nc1nc(N)c2nc(-c3ccccc3)[nH]c2n1 [SKF-12778] | 8 | 10 | 5 | 9 | 6 | 0 | 0 | 2 | 22 | 0 | 0 | 0 | 13 | 0 | 5 | 5 | 0 | 0 | 0 | 14
6 | O=C(Nc1n[nH]c2nc(-c3ccccc3)c(Cl)cc12)C1CC1 [SB-734909] | 23 | 11 | 0 | 0 | 2 | 13 | 6 | 11 | 0 | 0 | 0 | 23 | 0 | 0 | 7 | 0 | 0 | 30 | 46 | 97
7 | Cc1c(Cn2c(C)nn3c(=O)cc(N4CCO[C@H](C)C4)nc23)cccc1C(F)(F)F [GSK2373690] | 31 | 0 | 1 | 0 | 0 | 2 | 0 | 27 | 22 | 0 | 3 | 7 | 0 | 0 | 0 | 0 | 0 | 26 | 0 | 14
8 | Cl.NS(=O)(=O)c1cccc(Nc2cc(-c3ccc(F)cc3)n[nH]2)c1 [GW824645] | 0 | 0 | 0 | 0 | 0 | 45 | 3 | 0 | 0 | 4 | 26 | 0 | 0 | 4 | 0 | 0 | 13 | 5 | 75 | 96.1

Reference: article PMC5540273 (PLoS ONE, 2017)
